Results: PubChem BioAssay (NCATS)
Values joined by “and” are separate entries in the source; they are usually repeats but may differ in a detail not shown here. Equal entries are not always repeated. Values without a mark were called inactive. Active and inactive are the calls of the source. Calls come from the whole dose curve; as a rule, active = well fitted activation curve with a large enough effect; inconclusive = small, poorly fitted or top-dose-only effect; inactive = flat fitted curve, though single readings scatter.

target: Peroxisome proliferator-activated receptor alpha (Homo sapiens) (UniProt Q07869); assay: qHTS assay for small molecule agonists of the peroxisome proliferator-activated receptor alpha (PPARalpha) signaling pathway (AID 651778); settings: PathHunter PPARalpha complementation, chemiluminescence, 6 h; max response: active compounds read high; for max response: % of control where 0% means no effect
Sequence (Q07869 whole entry, looked up): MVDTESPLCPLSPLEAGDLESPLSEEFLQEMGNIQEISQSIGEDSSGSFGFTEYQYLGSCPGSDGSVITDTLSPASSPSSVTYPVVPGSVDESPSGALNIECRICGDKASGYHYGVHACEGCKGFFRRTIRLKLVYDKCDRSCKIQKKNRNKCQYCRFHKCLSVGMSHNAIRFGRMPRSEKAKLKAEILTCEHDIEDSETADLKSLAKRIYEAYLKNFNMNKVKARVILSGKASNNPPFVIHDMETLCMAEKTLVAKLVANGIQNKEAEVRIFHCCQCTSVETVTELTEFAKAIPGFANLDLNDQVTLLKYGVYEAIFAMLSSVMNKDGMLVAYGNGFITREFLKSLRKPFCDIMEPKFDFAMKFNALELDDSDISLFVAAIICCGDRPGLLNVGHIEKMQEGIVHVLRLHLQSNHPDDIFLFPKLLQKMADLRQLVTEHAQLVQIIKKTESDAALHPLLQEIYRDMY
Outline: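 Cells plated at 2,000/well and held overnight at 37 C, 5% CO2, then compound added by pin tool for 6 hr; after PathHunter detection reagent and 60 min at room temperature, chemiluminescence from enzyme complementation was read.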
Potency is the fitted concentration of half-maximal effect.

Compound	max response	Potency
CCOC(C)=O	6.06%	
IC(I)I	-6.19% and -2.33%	
O=S(=O)(O)O	-1.64% and -3.82%	
CCOc1ccc2c(c1)C(C)=CC(C)(C)N2	-4.24% and -2.12%	
CC1=CCC(C(C)(C)O)CC1 (stereo not given)	-2.04%	
CC1(C)C(C=C(Cl)Cl)C1C(=O)OCc1cccc(Oc2ccccc2)c1 (stereo not given)	-0.904% [middle of 4 runs]	
C[C@H]1C[C@H]2[C@@H]3CCC4=CC(=O)C=C[C@]4(C)[C@@]3(F)[C@@H](O)C[C@]2(C)[C@@]1(O)C(=O)CO	-0.118%	
CCCCC/C=C\C/C=C\CCCCCCCC(=O)O		44.7 µM (active) and 28.2 µM (active)
CC(O)CO (stereo not given)	4.63% and -8.84%	
O=CCCCC=O	-1.75%	
